Source: PubChem BioAssay
HTR5A inv ctr – inverse agonist of human HTR5A in OPRM1-OPRD1 counter-screen. inhibition, % at 9.3 µM. P47898. 0.083% of 340,000 active. HTR5A cell line, luminescence, inverse agonism; in the data active = inhibition mostly above about 23%, no sharp cut-off; inactive = mostly below about 18%
Target sequence (P47898 whole entry, looked up): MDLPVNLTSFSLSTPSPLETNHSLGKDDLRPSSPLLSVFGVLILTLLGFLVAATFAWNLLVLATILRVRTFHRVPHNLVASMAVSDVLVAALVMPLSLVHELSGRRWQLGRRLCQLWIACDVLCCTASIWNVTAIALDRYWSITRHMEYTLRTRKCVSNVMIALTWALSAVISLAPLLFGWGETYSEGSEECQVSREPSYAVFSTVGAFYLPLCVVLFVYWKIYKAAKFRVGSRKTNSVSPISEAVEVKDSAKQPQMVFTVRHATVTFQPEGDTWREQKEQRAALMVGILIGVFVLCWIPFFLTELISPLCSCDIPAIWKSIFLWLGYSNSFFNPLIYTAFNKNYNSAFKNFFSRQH
MOR-DOR ag – OPRM1-OPRD1 heterodimerization agonism | activation, % at 9.3 µM | P35372+P41143 | 0.3% of 340,000 active | cells, luminescence; in the data active = activation above about 18%
A1 inh – inhibitors of the anti-apoptotic protein A1, read as caspase activation | MEF A1-2A-BIM cells, Caspase-Glo 3/7 luminescence, 3 h; percent of clofoctol response, vehicle zero | caspase activation, % (test concentration not listed) | 0.066% of 330,000 active;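 active = over half of replicate activation scores above 10%, or exactly half above 10 with the replicate mean above 10; inconclusive = replicate mean below 10 yet half the replicates above 10; inactive = over half of replicates below 10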
OPRM1-OPRD1 inv – inverse agonists of human mu-delta opioid receptor heterodimerization; cell-based MOR-DOR heterodimer luminescence, inverse agonism; P35372+P41143; 0.21% of 340,000 active; inhibition, % at 9.3 µM; in the data active = inhibition above about 22%, passing the limit was not always enough
HTR5A ag ctr – activates human HTR5A in OPRM1-OPRD1 agonist counter-screen. 0.61% of 340,000 active. activation, % at 9.3 µM. P47898. HTR5A agonist assay, luminescence, cell-based; in the data active = activation mostly above about 9.5%, no sharp cut-off; inactive = mostly below about 7.6%
Numbers stand for hits; - = inactive; ? = inconclusive; . = no result shown. A selection: hits, their analogues and other compounds. The true share with any hit is near 1.1%.

SMILES | HTR5A inv ctr | MOR-DOR ag | A1 inh | OPRM1-OPRD1 inv | HTR5A ag ctr
COc1cc(C(=O)O)cc(NC(=O)c2ccco2)c1OC | - | - | - | - | 12.3
Cc1cccc(N(C)C(=O)CN(C)S(=O)(=O)c2ccc3c(c2)c(=O)n(C)c(=O)n3C)c1 | - | - | - | - | 12
Cc1ccc(S(=O)(=O)Nc2cccc3ncccc23)s1 | - | - | - | 43.7 | -
Cc1[nH]c2ccc(-c3nnc(SCC(=O)c4ccccc4F)o3)cc2c1C | - | - | - | - | 12.5
N#Cc1c(Cl)cccc1N1CCC(C(N)=O)CC1 | . | . | - | . | .
COc1cc(C2N(C)C(=O)c3ccccc3N2C)ccc1O (centres undefined) | - | - | - | - | 9.5
CCCOc1ccccc1-c1nc2c([nH]1)c(=O)[nH]c(=O)n2C | - | - | - | - | 13
O=C(N[C@@H](Cc1ccccc1)C(=O)N[C@@H](Cc1ccccc1)C(=O)O)OCc1ccccc1 | - | - | - | - | -
O=C(NC1CCCC1)C(c1cccnc1)N(C(=O)c1csnn1)c1ccccc1Cl (centres undefined) | - | - | - | - | -
CC(=O)OC[C@]12CC[C@H]3[C@@](C)(CC[C@H]4C(C)(C)CCC[C@]34C)[C@@H]1C[C@H](C1=CC(=O)O[C@H]1OC(C)=O)O2 | . | . | 62 | . | .
O=C(CSc1ncccc1C(=O)O)NC1CCCCC1 | - | - | 5.5 | - | -
O=C1CCC/C(=N\NC(=O)c2ccc(COc3cccc4cccnc34)cc2)C1 | - | - | - | - | -
O=C(Cn1c(=O)n(-c2ccc(F)cc2)c(=O)c2sccc21)NC1CCCCC1 | - | - | - | - | 12
COc1cc(NC(=S)Nc2ccccn2)c(OC)cc1Cl | - | - | - | - | -
Cc1cccc(N2CCC(N=CN(C)C)=N2)c1 | - | - | - | - | -
CCOC(=O)C1CCCN(c2c(C(=O)c3ccccc3)cnc3ccc(OC)cc23)C1 (centres undefined) | 30 | - | - | 36 | -
COc1cccc(-c2nc(CS(=O)(=O)CC(=O)Nc3cc(F)ccc3F)c(C)o2)c1 | - | - | - | - | 10.7
Cc1ccccc1N(CC(=O)NCCSc1ccccn1)S(=O)(=O)c1ccccc1 | - | - | - | - | -
CCOC(=O)C1CCCN(C(=O)C2c3ccccc3Oc3ccccc32)C1 (centres undefined) | - | - | - | - | 12.3
CN1CCN(S(=O)(=O)c2ccc(Br)c3ccccc23)CC1 | - | - | - | - | 10.9
CS(=O)(=O)N1CCN(c2ccc(NC(=O)c3ccc(-c4ccc(Cl)cc4)o3)cc2)CC1 | - | - | - | - | 12
O=C(OCc1ccc([N+](=O)[O-])cc1Cl)c1cnccn1 | - | - | - | - | -
CC1=NNC(=O)C1Oc1ccccc1 (centres undefined) | - | - | - | - | -
O=C(Nc1ccc2oc(=O)ccc2c1)c1ccc(-c2ccccc2[N+](=O)[O-])o1 | - | 27.1 | - | - | 13.9
CC(=O)c1c(C(C)=O)c(C)n(Cc2ccccc2)c1C | - | - | - | - | -
SMILES | HTR5A inv ctr | MOR-DOR ag | A1 inh | OPRM1-OPRD1 inv | HTR5A ag ctr
CCOC(=O)C1(CCOC)CCN(Cc2cccc(OCc3ccccc3)c2)CC1 | - | - | - | - | -
CCOc1ccc(Cn2nnc(C(=O)Nc3cc(C)cc(C)c3)c2N)cc1 | - | - | - | - | 11.8
CCC(=O)Nc1nc2ccccc2n1Cc1ccc(Cl)cc1 | - | - | - | - | 13.9
COc1ccc(C(CNC(=O)C2CC2)N(C)C)cc1 (centres undefined) | - | - | - | - | -
N#CC(CO)(Cc1ccc(OC(F)F)cc1)c1nc2ccccc2[nH]1 (centres undefined) | - | - | - | - | -
CNC(=O)COC(=O)c1cc(NC(=O)c2ccco2)c(OC)c(OC)c1 | - | - | - | - | -
CC1CC(C)CN(Cc2nc3c(c(=O)n(C)c(=O)n3C)n2CCN2CCOCC2)C1 (centres undefined) | . | . | - | . | .
CC(=O)c1sc(NC(=O)c2cccc(N3C(=O)CCC3=O)c2)nc1-c1ccccc1 | - | - | - | - | -
Nc1nc(COC(=O)C2CCN(C(=O)c3ccc(Cl)cc3)CC2)nc(Nc2ccccc2)n1 | - | - | - | - | -
Fc1ccc(-n2cc(-c3ccccc3)c3c(NN4CCOCC4)ncnc32)cc1 | 46 | - | - | 34 | -
N#Cc1c(NC(=O)/C=C/C(=O)O)sc2c1CCN(Cc1ccccc1)C2 | - | - | - | - | -
CC(C)(C)c1ccc(Oc2ccc(NC(=O)c3cccs3)cn2)cc1 | - | - | - | - | 13.1
COc1ccc(CNC(=O)[C@@H]2CC=C[C@@H]3CCN(Cc4ccc(Cl)c(Cl)c4)C(=O)[C@@H]32)cc1 | - | - | - | - | -
CCC(=O)N1CCc2cc(S(=O)(=O)N3CCCC3)ccc21 | - | - | - | - | -
O=C(NC(Cc1ccccc1)C(=O)NC1CC1)OCc1ccccc1 (centres undefined) | - | - | - | - | 12
N/C(CC(=O)Nc1ccc(F)c(Cl)c1)=N\OC(=O)c1cccs1 | - | - | - | - | 12.9
CCOC(=O)C1=C(O)/C(=C/c2ccc(-c3ccccc3C(=O)O)o2)SC1=Nc1ccc(C)cc1 | - | - | . | - | 12.7
COc1ccc(-n2c(CN3CCN(c4ccccc4OC)CC3)nc3ccc([N+](=O)[O-])cc3c2=O)c(OC)c1 | - | - | . | - | 9.9
COc1cc(OC)c2cc[nH]c2c1 | - | - | - | - | -
CC(C)[C@H](NC(=O)OCc1ccccc1)C(=O)NCc1ccccc1 | - | - | - | - | 12
O=C1c2cccc(O)c2C(=O)c2c(O)cccc21 | . | . | - | . | .
CCOC(=O)CNC(=O)C1CCCN(c2ncccn2)C1 (centres undefined) | - | - | - | - | -
CN(C)c1ccc(C(=O)NCC2CCCO2)cc1 (centres undefined) | - | - | - | - | -
C/C(=N/Nc1ccc([N+](=O)[O-])cc1)c1c[nH]c2ccccc12 | 29.9 | - | - | - | -
O=C(Cn1ncc2c1-c1ccccc1OC2)Nc1ccc(S(=O)(=O)N2CCCCC2)cc1 | - | - | - | - | -
COCc1ccc(CN2CCCC(C(=O)Nc3ccc(-c4cccc(OC)c4)cc3)C2)o1 (centres undefined) | - | - | - | - | 11.6
CCN(CC)CCNC(C(=O)Nc1cccc(C(C)=O)c1)c1ccccc1 (centres undefined) | - | - | - | - | -
COc1ccc(-n2nnnc2-c2cccnc2)cc1 | - | - | - | - | 10.4
Cc1ccc(Nc2c(-c3ccccn3)nc3cccc(C)n23)cc1 | - | - | - | 34 | -
